The campaign covered roughly 310,000 compounds. About 17,000 (5.5%) were called active. Not shown: some 11% with an inconclusive outcome. The full list was thinned out, with actives kept by preference. A number with no mark means an inactive call. Calls follow the shape of the dose curve; as a rule, active = well fitted inhibition curve with a large enough effect; inconclusive = small, poorly fitted or top-dose-only effect, or effect the other way; inactive = no such curve, though single readings can be large or run the other way.
Each compound was assayed against Nuclear receptor ROR-gamma (Mus musculus) (UniProt P51450) (assay: qHTS for inhibitors of ROR gamma transcriptional activity). Details: Drosophila S2 Gal4-RORgamma UAS-luciferase reporter, 20 h; series mostly up to 53.6 µM; activity change, negative = inhibition: at the top concentration.
Chain of Nuclear receptor ROR-gamma (Mus musculus) (P51450 whole entry, looked up, the tested form may be a part): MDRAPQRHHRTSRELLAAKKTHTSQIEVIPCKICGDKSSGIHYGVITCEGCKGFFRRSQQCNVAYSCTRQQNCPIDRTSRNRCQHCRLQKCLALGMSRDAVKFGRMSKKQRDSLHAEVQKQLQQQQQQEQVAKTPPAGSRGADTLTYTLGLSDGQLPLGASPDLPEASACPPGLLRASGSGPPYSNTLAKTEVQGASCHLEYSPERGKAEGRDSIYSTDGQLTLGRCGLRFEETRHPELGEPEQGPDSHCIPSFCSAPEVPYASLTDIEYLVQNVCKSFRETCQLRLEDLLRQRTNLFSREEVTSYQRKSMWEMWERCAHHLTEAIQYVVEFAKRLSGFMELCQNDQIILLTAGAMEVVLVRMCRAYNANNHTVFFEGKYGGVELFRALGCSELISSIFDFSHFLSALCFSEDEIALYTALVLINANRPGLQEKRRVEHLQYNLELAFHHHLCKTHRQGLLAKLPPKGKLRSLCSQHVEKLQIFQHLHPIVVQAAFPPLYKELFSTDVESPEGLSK
Description: NIH Molecular Libraries Probe Production Network [MLPCN] NIH Chemical Genomics Center [NCGC] MLPCN Grant: R03 DA026211-01 Assay Provider: Dan Littman, New York University Assay Overview: The retinoic acid-related orphan receptor (ROR) gamma is a transcription factor that has a central role in the differentiation of Th17 cells, a subset of T helper cells that secrete the inflammatory cytokines IL-17, IL-17F, and IL-22. Th17 cells have been implicated in graft versus host disease, autoimmune disease and asthma. ROR gamma is induced in naive T helper cells in the presence of TGF-beta combined with IL-6, IL-21, or IL-23, and thereafter directs the expression of the Th17 lineage cytokines. To study the mechanism of action of ROR gamma, an insect cell-based assay was screened. This Drosophila Schneider cell line was stably transfected with two vectors: a gene expressing a fusion of the Gal4 DNA binding domain and ROR gamma transactivation domain under the control of the metallothionine promoter and a Photinus luciferase reporter regulated by the Gal4 binding site enhancer, UAS. […] Small molecule inhibitors of ROR gamma activity are detected by a decrease in luciferase reporter activity.
Assay Protocol Summary: For screening, 600 cells in 4 uL/well were dispensed into white solid 1536-well plates (Grenier) using a solenoid-based dispenser. Following transfer of 23 nL compound or DMSO vehicle by a pin tool, the plates were incubated 1 hr at ambient temperature, and 1 uL/well copper sulfate (700 uM final concentration) was added. The plates were centrifuged 15 s at 1000 RPM and incubated 20 hr at ambient temperature. After addition of 1.5 uL Photinus luciferase detection reagent, the plates were incubated 10 min at ambient temperature and then read by an ViewLux (Perkin Elmer) to detect luminescence. Keywords: NIH Roadmap, MLPCN, MLI, MLSMR, qHTS, NCGC, qHTS, nuclear hormone receptor, retinoic acid-related orphan receptor, ROR gamma
For O=C(/C=C/c1ccc(Cl)c([N+](=O)[O-])c1)c1cccnc1, the “activity change, negative = inhibition” value was -10.5%.
CCSc1nc2sc3c(c2c(=O)[nH]1)CC(C)(C)OC3 was tested, and the “activity change, negative = inhibition” value was -2.33%.
For COc1ccc(C(=O)CSc2nnc(-c3ccco3)o2)cc1, the “activity change, negative = inhibition” value was -18.6%.
CC(=O)NC(=S)NNC(=O)c1ccc(Br)cc1 was tested, and the Potency was 12.6 µM (active).
With C/C(=N\Nc1nncc2ccccc12)c1ccc(Cl)c([N+](=O)[O-])c1 the “activity change, negative = inhibition” value was -15.3%.
Cn1c(CSCC(=O)Nc2ccccc2)nnc1SCc1ccccc1 was tested, and the “activity change, negative = inhibition” value was 5.44%.
With N#C/C(C(=O)N1CCOCC1)=C1/SC(Cc2ccc(F)cc2)C(=O)N1c1ccccc1 (stereo unspecified) the “activity change, negative = inhibition” value was 19.1%.
CC(C)CC[n+]1ccn(C2=C([O-])c3ccccc3C(=O)/C2=N\S(=O)(=O)c2ccccc2)c1 was tested, and the Potency was 11.2 µM (active).
For COC(=O)c1cc(CNC(=O)CC(C)c2ccccc2)ccc1OC (stereo unspecified), the “activity change, negative = inhibition” value was 10.8%.
With Cc1cc(C)n(CC(O)COc2ccc(C(C)(C)C)cc2)n1 (stereo unspecified) the “activity change, negative = inhibition” value was -13.9%.
For O=C(NCCCn1ccnc1)c1ccccc1F, the “activity change, negative = inhibition” value was -8.55%.
In the case of COc1cccc(CCNC(=O)c2cccc(NC(=O)C3=C(C)OCCS3)c2)c1, the “activity change, negative = inhibition” value is reported as 36.7%.
In the case of CCc1ccc(S(=O)(=O)Nc2cc3c(cc2N2CCCCC2)n(C)c(=O)c(=O)n3C)cc1, the “activity change, negative = inhibition” value is reported as 0.731%.
In the case of CC(CNC(=O)c1ccc(Br)o1)NC(=O)c1ccc(Br)o1 (stereo unspecified), the “activity change, negative = inhibition” value is reported as -15%.
Cc1c2c(nc3ccccc13)-c1cccc(=O)n1C2 was tested, and the Potency was 8.91 µM (active).
For NS(=O)(=O)c1ccc(CNC(=O)c2cccc(Oc3ccccc3)c2)cc1, the “activity change, negative = inhibition” value was -1.73%.
In the case of Cc1cccc(-c2cc(=O)c3cc(C)ccc3o2)c1, the “activity change, negative = inhibition” value is reported as -18.1%.
For CCc1ccc(CN(C)Cc2nc(Cc3ccccc3)no2)nc1, the Potency was 11.2 µM (active).
For Cc1cc(-c2ccc(C)c(S(=O)(=O)NCCCN(Cc3ccccc3)C(C)C)c2)on1, the “activity change, negative = inhibition” value was -8.59%.
With Cc1ccccc1Nc1nnc(C)c(=O)[nH]1 the “activity change, negative = inhibition” value was 12.9%.
With CC(=O)N1CCN(c2ccccc2NC(=S)NC(=O)c2cc3ccccc3o2)CC1 the Potency was 11.2 µM (active).
With Cc1ccc(NC(=O)CN(C)C(=O)COC(=O)C(C)(C)Oc2ccc(Cl)cc2)cc1 the “activity change, negative = inhibition” value was 6.56%.
For CC(=O)NN1C(=O)c2ccccc2NC1c1ccccc1 (stereo unspecified), the “activity change, negative = inhibition” value was 1.65%.
With Cc1ccc(N/C=C/C(=O)c2ccccc2)cc1C the Potency was 0.282 µM (active).
With COc1ccc(CC(=O)N/N=C(\C)c2ccccn2)cc1 the Potency was 7.08 µM (active).
With CCNC(=S)N(CCN(CC)CC)Cc1cc2cc3c(cc2[nH]c1=O)OCCO3 the “activity change, negative = inhibition” value was 9.92%.
For COc1cccc(C(=O)Nc2nnc(S(=O)(=O)N(C)c3ccccc3)s2)c1, the “activity change, negative = inhibition” value was -1.13%.
For O=C(NCCCN1CCOCC1)c1cc(-c2cccc(O)c2)on1, the “activity change, negative = inhibition” value was -16.9%.
With COc1ccc(N2C(=O)CN=C2Nc2cccc(C)c2C)cc1OC the “activity change, negative = inhibition” value was 5.1%.
COc1ccc(/C=N/Nc2cc(N3CCOCC3)nc(C)n2)c(OC)c1 was tested, and the “activity change, negative = inhibition” value was 21.5%.
In the case of COc1ccc(CNS(=O)(=O)c2cc(-c3cc(C)no3)ccc2C(C)C)cc1, the “activity change, negative = inhibition” value is reported as 31.8%.
In the case of COc1cccc(NC(=O)NCCN2CCCCC2)c1, the “activity change, negative = inhibition” value is reported as -0.679%.
For C/C=C/C(=O)OCc1csc(CC(=O)Nc2ccccc2C)n1, the “activity change, negative = inhibition” value was -16.8%.
In the case of Cc1ccc(C)c(NC(=O)CCC(=O)NNC(=O)c2cccs2)c1, the “activity change, negative = inhibition” value is reported as 10.7%.
For Nc1ccc(-c2nnc(-c3ccccc3)o2)cc1, the “activity change, negative = inhibition” value was 4.3%.
O=C(Cc1ccccc1)Nc1ccc(NC(=O)c2cccnc2)cc1 was tested, and the “activity change, negative = inhibition” value was 28.3%.
CC(C)Oc1ccc(C(CC(=O)N2CCOCC2)C(C)C)cc1 (stereo unspecified) was tested, and the “activity change, negative = inhibition” value was 11.9%.
For CCC1OC(c2ccc([N+](=O)[O-])cc2)=Nc2ccccc21 (stereo unspecified), the “activity change, negative = inhibition” value was 19.1%.
O=C1COc2ccc(S(=O)(=O)NCCc3ccc(Cl)cc3)cc2N1 was tested, and the “activity change, negative = inhibition” value was -15.2%.
For CCc1ccc(OCC(=O)NCC(c2ccc(Cl)cc2)N2CCCCC2)cc1 (stereo unspecified), the “activity change, negative = inhibition” value was 0%.
In the case of CCOC(=O)N1CCN(C(c2cccnc2)c2ccc3cccnc3c2O)CC1 (stereo unspecified), the Potency is reported as 4.47 µM (active).
In the case of Cc1ccc(NC(=S)N(CCN2CCCCC2)Cc2ccco2)cc1C, the Potency is reported as 10 µM (active).
Cc1nn(-c2ccccc2)c2c1c(C)c(CCC(=O)NCC1CCCO1)c(=O)n2C (stereo unspecified) was tested, and the “activity change, negative = inhibition” value was -11.4%.
With Cn1cc(C(=O)c2ccc(Cl)cc2Cl)cc1C(=O)NN the “activity change, negative = inhibition” value was 1.5%.
With O=C(CN(Cc1ccccc1)C(=O)CCC(=O)Nc1ccccn1)NCCc1ccccc1 the “activity change, negative = inhibition” value was 24.4%.
O=C(Nc1ccc(Cl)cc1)c1cccc(OC(=S)N2CCOCC2)c1 was tested, and the “activity change, negative = inhibition” value was 25.6%.
For O=C(Nc1ccc(S(=O)(=O)Nc2ccccn2)cc1)c1ccccc1, the “activity change, negative = inhibition” value was -8.68%.
CNC(=O)NC(=O)CSc1nnc(-c2ccc(F)cc2)n1CC1CCCO1 (stereo unspecified) was tested, and the “activity change, negative = inhibition” value was 10.2%.
COC(=O)c1ccccc1NC(=O)CSc1n[nH]c(-c2ccncc2)n1 was tested, and the “activity change, negative = inhibition” value was 36.6%.
CCC(C)N1C(=S)SC(C)(C)C1N(O)C(=O)NC1CCCCC1 (stereo unspecified) was tested, and the “activity change, negative = inhibition” value was -15.4%.
With CN(C)CCCN(C(=O)c1ccc(S(=O)(=O)N2CCCCCC2)cc1)c1nc2ccc(Br)cc2s1 the Potency was 2.82 µM (active).
For CN(C)CCSc1nc(N)c2c3c(sc2n1)COC(C)(C)C3, the “activity change, negative = inhibition” value was -36.3%.
In the case of Cc1cc(C)nc(NS(=O)(=O)c2ccc(N3C(=O)C4CCCCC4C3=O)cc2)n1 (stereo unspecified), the “activity change, negative = inhibition” value is reported as 15.9%.
CN(C)N1C(N)=C(C#N)C(c2ccc(Br)cc2)C2=C1CCCC2=O (stereo unspecified) was tested, and the “activity change, negative = inhibition” value was 3.08%.
CCCCc1ccc(NC(=S)NCCCN2CCOCC2)cc1 was tested, and the Potency was 10 µM (active).
For Cc1ccc(S(=O)(=O)N(Cc2ccccc2)c2ccccn2)cc1[N+](=O)[O-], the “activity change, negative = inhibition” value was 34.1%.
CC1CCCCN1S(=O)(=O)c1ccc(C(=O)Nc2nnc(-c3cccs3)o2)cc1 (stereo unspecified) was tested, and the Potency was 0.0891 µM (active).
For Cc1c(CCC(=O)N[C@@H](CC(C)C)C(=O)O)c(=O)oc2c(C)c3oc4c(c3cc12)CCCC4, the “activity change, negative = inhibition” value was -39.1%.
For CC(=O)N1N=C(c2ccncc2)OC1(Cc1ccccc1)Cc1ccccc1, the “activity change, negative = inhibition” value was -14.5%.
With CCc1ccc(N(CC(=O)NCc2cccnc2)S(=O)(=O)c2ccccc2)cc1 the Potency was 14.1 µM (active).
Cc1ccc(-c2nc(-c3ccncc3)no2)c(C)c1 was tested, and the “activity change, negative = inhibition” value was -32.9%.
For Cc1nc2ccccc2c(=O)n1NC(=O)c1ccccc1, the “activity change, negative = inhibition” value was -41%.
For O=S(=O)(NCc1ccc(Cl)cc1Cl)c1cccs1, the “activity change, negative = inhibition” value was -12.9%.
With O=C(CCN1CCN(C/C=C/c2ccccc2)CC1)Nc1ccccc1Cl the “activity change, negative = inhibition” value was -1.61%.
With COc1ccc(-c2csc(NC(=O)c3ccc(N4C(=O)CCC4=O)cc3)n2)cc1OC the “activity change, negative = inhibition” value was -0.539%.
With Cc1ccc(S(=O)(=O)CC(=O)NC(C)c2ccccc2)cc1 (stereo unspecified) the “activity change, negative = inhibition” value was 21%.

Source: PubChem BioAssay AID2551 (National Center for Advancing Translational Sciences (NCATS), 2010)
% is scaled to controls: 0 for no effect and ±100 for the full control effect; potency is read from the fitted curve at half-maximal effect.
Also: nearly all actives have a fitted effect of over 60% in size.
